# Paper PMC7862700, “An all-to-all approach to the identification of sequence-specific readers for epigenetic DNA modifications on cytosine”
# Key:
# Assay in all cases: DAPPL (digital affinity profiling via proximity ligation, sequencing); 10 mM Tris-HCl pH 7.5, 50 mM NaCl, 1 mM DTT, 4% glycerol, room temperature, 30 min; GST-TFs on glutathione beads, 16-mer random dsDNA library, 0.1% formaldehyde crosslink after washing; high values mean tight binding
# Conditions in all cases: protein: recombinant; tags: N-terminal GST; dsDNA, one strand shown
# FLI1 = target: T1, FLI1 (Homo sapiens, UniProt Q01543 1-452)
# T1 sequence: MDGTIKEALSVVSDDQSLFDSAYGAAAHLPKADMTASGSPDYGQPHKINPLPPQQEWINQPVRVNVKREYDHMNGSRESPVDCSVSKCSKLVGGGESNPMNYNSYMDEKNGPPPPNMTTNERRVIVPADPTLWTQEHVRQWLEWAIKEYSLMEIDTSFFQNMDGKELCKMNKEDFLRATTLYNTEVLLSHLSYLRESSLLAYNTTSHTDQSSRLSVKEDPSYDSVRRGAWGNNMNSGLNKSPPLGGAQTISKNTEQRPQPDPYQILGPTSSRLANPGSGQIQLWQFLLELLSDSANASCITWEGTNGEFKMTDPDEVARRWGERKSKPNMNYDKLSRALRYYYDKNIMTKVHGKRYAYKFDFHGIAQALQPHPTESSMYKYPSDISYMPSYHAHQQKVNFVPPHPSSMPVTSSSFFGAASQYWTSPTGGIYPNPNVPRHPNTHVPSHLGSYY
# In short: (§1)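 Yeast served to express human transcription factors as GST fusions, which were then captured on glutathione beads and labelled with DNA barcodes. Pooled with a tag-only sample, they were incubated with 200 nmole of a 16-mer random double-stranded DNA library for 30 min at room temperature in Tris/NaCl/DTT/glycerol buffer, washed, crosslinked with 0.1% formaldehyde, ligated by proximity, amplified by PCR and sequenced. Dividing each hexamer's read frequency for a factor by its frequency for the tag-only sample gives the binding signal.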
# ELK1 = target: T2, ELK1 (Homo sapiens, UniProt P19419 1-428)
# T2 sequence: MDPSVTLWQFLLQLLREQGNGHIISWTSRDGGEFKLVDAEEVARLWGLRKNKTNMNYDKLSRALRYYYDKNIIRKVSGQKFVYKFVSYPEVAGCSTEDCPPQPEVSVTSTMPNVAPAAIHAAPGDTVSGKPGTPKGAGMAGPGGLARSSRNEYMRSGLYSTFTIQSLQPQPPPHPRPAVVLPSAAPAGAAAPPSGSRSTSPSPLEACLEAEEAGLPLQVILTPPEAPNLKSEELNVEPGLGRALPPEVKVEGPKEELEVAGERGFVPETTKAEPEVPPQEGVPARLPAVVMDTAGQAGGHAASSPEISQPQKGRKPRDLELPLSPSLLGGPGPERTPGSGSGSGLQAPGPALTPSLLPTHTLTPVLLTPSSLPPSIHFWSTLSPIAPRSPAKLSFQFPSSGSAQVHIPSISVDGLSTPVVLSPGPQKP
# In short: as §1
# GABPA = target: T3, GABPA (Homo sapiens, UniProt Q06546 1-454)
# T3 sequence: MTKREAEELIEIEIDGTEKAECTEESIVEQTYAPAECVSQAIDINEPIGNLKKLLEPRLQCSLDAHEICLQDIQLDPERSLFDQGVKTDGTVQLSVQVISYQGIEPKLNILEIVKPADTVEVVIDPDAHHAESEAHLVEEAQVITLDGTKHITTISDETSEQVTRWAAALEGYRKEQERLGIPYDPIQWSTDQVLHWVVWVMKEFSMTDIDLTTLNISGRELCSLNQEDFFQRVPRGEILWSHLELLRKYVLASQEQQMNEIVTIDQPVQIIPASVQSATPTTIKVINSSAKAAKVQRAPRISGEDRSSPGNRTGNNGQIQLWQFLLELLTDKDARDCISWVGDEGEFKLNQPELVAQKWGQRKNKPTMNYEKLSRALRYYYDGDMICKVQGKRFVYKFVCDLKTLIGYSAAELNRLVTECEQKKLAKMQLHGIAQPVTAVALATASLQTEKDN
# In short: as §1
# ERG = target: T4, ERG (Homo sapiens, UniProt P11308 1-479)
# T4 sequence: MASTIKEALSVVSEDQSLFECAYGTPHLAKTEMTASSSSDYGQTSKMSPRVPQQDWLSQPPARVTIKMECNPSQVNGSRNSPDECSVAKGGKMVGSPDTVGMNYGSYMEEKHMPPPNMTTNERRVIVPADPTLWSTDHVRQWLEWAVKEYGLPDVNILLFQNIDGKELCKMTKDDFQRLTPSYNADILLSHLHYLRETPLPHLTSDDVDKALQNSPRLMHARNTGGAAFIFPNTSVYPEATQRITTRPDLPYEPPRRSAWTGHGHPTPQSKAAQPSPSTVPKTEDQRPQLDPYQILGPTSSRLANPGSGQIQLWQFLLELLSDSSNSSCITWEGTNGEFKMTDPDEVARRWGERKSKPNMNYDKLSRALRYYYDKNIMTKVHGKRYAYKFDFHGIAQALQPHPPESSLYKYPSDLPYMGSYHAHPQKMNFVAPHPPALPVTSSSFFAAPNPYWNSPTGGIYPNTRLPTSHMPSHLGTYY
# In short: as §1
# ELF1 = ELF1 (Homo sapiens, UniProt P32519 1-619)
# ELF1, sequence (P32519 whole entry): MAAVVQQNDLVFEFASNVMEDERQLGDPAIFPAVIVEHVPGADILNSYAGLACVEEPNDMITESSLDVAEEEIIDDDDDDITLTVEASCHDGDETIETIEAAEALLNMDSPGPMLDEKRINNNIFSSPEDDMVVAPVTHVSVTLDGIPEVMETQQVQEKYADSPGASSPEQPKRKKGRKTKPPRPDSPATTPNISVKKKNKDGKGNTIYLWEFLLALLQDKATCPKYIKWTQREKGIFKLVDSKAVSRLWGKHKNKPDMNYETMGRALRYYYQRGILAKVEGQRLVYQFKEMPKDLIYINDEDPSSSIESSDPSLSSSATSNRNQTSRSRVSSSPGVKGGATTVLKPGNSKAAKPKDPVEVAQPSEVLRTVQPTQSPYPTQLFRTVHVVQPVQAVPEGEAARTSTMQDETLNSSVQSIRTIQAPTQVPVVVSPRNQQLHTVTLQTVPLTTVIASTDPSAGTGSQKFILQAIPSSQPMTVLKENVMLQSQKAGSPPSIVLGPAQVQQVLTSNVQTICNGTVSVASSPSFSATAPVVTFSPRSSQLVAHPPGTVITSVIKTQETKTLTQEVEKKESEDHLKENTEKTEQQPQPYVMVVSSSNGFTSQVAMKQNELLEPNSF
# In short: as §1
# EHF = target: T5, EHF (Homo sapiens, UniProt Q9NZC4 1-300)
# T5 sequence: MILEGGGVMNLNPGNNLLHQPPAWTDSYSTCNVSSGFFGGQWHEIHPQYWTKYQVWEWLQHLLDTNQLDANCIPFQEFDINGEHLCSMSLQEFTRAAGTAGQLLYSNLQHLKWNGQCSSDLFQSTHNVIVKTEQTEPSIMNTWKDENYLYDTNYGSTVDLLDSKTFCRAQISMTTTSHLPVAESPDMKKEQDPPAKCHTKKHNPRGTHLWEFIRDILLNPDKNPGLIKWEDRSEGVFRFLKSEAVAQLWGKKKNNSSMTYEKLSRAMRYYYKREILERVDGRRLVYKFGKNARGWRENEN
# In short: as §1
# SPI1 = SPI1 (Homo sapiens, UniProt P17947 1-270)
# In short: as §1
# SPIB = SPIB (Homo sapiens, UniProt Q01892 1-262)
# SPIB, sequence (Q01892 whole entry): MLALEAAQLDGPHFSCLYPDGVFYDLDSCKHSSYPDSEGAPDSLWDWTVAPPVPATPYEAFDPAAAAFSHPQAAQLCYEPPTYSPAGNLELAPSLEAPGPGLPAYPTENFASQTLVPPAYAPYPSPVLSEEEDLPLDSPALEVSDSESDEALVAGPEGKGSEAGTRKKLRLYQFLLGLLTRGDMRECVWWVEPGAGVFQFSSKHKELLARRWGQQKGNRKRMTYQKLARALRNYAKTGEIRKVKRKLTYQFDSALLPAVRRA
# In short: as §1
# ELK3 = target: T6, ELK3 (Homo sapiens, UniProt P41970 1-407)
# T6 sequence: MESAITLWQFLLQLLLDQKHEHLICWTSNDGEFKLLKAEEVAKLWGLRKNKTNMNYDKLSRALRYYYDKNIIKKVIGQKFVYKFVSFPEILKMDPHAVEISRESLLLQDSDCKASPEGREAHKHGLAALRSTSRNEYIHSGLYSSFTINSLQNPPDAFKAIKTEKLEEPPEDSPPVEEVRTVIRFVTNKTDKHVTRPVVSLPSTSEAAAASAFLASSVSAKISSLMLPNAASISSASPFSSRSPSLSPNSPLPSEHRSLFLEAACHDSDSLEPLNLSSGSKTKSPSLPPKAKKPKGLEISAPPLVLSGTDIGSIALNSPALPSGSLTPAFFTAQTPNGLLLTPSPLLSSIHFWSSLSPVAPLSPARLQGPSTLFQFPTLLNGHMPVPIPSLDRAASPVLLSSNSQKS
# In short: as §1
sequence,measurement,setting,value
AGATTC,binding signal,FLI1,"1.15 fold enrichment (6-mer frequency, TF over GST control)"
same,binding signal,ELK1,"1.14 fold enrichment (6-mer frequency, TF over GST control)"
same,binding signal,GABPA,"1.16 fold enrichment (6-mer frequency, TF over GST control)"
same,binding signal,ERG,"1.19 fold enrichment (6-mer frequency, TF over GST control)"
same,binding signal,ELF1,"1.21 fold enrichment (6-mer frequency, TF over GST control)"
same,binding signal,EHF,"1.2 fold enrichment (6-mer frequency, TF over GST control)"
same,binding signal,SPI1,"1.22 fold enrichment (6-mer frequency, TF over GST control)"
same,binding signal,SPIB,"1.14 fold enrichment (6-mer frequency, TF over GST control)"
same,binding signal,ELK3,"1.07 fold enrichment (6-mer frequency, TF over GST control)"
